Assay results from PubChem BioAssay.
Records with an inconclusive call do not appear. For part of these data: Potency and affinity values are given separately. Activity calls are given as the source filed them.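 Rule for the calls, unless noted: active = at least 20% inhibition of 6-phosphogluconate dehydrogenase activity; inactive = the rest.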 Peptide text beside a SMILES is read from it. * marks the point of attachment. For = O=C*

Legend:
[1] = target: 6-phosphogluconate dehydrogenase, decarboxylating (Homo sapiens) (UniProt P52209); experiment: inhibition of human phosphogluconate dehydrogenase – biochemical, recombinant enzyme, NADPH absorbance, primary screen (AID 1159550); conditions: recombinant 6PGD, NADPH absorbance 341 nm; at 10 µM; stronger effect = higher value
Sequence of 6-phosphogluconate dehydrogenase, decarboxylating (Homo sapiens) (P52209 whole entry, looked up, the tested form may be a part): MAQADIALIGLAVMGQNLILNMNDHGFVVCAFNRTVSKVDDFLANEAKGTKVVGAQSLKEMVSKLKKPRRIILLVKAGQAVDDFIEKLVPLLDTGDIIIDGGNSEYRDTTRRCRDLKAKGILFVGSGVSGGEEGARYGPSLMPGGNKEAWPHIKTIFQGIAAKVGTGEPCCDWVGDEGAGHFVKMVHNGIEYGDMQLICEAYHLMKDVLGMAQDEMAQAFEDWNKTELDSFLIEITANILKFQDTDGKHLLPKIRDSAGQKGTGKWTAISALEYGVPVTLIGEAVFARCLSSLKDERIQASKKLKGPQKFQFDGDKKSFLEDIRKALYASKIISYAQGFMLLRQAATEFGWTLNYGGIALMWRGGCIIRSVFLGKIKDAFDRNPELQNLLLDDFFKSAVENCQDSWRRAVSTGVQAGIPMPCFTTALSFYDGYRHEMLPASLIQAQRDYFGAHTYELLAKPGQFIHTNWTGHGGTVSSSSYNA

[2] = target: Mitogen-activated protein kinase 7 (Homo sapiens) (UniProt Q13164); experiment: Gal4-ERK5 driven luciferase induction – cell-based, HTS, primary screen (AID 1508626;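 active = luciferase signal above three times the same-plate solvent-only control wells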;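 note: luciferase driven by Gal4-ERK5 fusion binding five Gal4 sites before minimal TATA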); conditions: HeLa Gal4-ERK5 transactivation, 18 h, at 5 µM, stronger effect = higher value
Sequence of Mitogen-activated protein kinase 7 (Homo sapiens) (Q13164 whole entry, looked up, the tested form may be a part): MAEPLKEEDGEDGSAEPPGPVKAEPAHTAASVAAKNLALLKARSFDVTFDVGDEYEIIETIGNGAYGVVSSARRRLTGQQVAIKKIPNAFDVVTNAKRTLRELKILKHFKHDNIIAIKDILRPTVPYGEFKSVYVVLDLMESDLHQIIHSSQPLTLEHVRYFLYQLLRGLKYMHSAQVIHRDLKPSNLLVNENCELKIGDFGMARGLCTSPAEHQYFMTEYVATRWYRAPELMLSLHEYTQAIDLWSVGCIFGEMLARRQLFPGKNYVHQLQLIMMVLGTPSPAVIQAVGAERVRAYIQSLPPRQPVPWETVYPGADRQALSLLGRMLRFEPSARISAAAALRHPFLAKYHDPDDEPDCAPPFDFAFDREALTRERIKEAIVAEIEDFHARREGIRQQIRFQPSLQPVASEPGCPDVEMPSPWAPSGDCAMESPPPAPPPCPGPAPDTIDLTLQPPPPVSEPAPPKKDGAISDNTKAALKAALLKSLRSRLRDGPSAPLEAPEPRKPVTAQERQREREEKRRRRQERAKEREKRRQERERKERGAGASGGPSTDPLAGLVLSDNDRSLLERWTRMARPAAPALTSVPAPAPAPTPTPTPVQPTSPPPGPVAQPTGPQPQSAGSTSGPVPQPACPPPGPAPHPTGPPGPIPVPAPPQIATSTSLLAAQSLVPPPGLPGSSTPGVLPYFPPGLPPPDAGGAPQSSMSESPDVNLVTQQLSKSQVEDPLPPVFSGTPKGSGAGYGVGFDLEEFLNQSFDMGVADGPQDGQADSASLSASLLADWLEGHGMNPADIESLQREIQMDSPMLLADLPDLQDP

[3] = blockers of polyQ-driven CASP3 activation – cell-based (AID 1583); conditions: polyglutamine-induced caspase-3 activation, cell assay; stronger effect = higher value;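 tested at 10 µM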
[4] = yeast 75Q aggregation reduction – 75Q-TubU reporter (AID 1593); conditions: Yeast 75Q polyglutamine aggregation reporter
[5] = restoration of touch response, mutant HTT neurons – whole organism, C. elegans mechanosensory neurons, N-terminal huntingtin (AID 1599); conditions: C. elegans polyQ-huntingtin mechanosensory neurons, stronger effect = higher value
[6] = blockers of cytochrome c efflux from mitochondria – biochemical, purified mitochondria (AID 1603); conditions: stronger effect = lower value;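 note: mouse liver mitochondria challenged with calcium chloride; signal normalized to the plate average as 100%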
[7] = polyglutamine aggregate formation blockers (AID 1604); conditions: polyglutamine-induced protein aggregation inhibition assay; stronger effect = higher value; tested at 2.5 µM
[8] = glutamate transport activators, MN-1 cells, MN-1 cell line (AID 1612); conditions: MN-1 motor neuron cells, stronger effect = higher value;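 note: tested at 1 µM final; 0% = mean of DMSO vehicle wells on each plate; positive means more glutamate uptake than control and negative means less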
[9] = 75Q-TubH aggregate inhibition, S. cerevisiae, yeast (AID 1616); conditions: S. cerevisiae 75Q-TubH polyglutamine aggregation suppression; stronger effect = higher value
[10] = P. berghei load reduction in hepatocytes – cell-based, HepG2, luciferase luminescence, HepG2 viability, primary screen (AID 624349; in the data active = parasite load remaining mostly below about 12%, no sharp cut-off; inactive = mostly above about 10%;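 note: 100% = mean of DMSO negative control wells on the same plate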); conditions: P. berghei liver stage in HepG2, luciferase luminescence, concentration not given here; parasite load remaining: stronger effect = lower value; viability: measured here: HepG2 viability without parasites
[11] = rescue of PC12 cells from polyQ htt toxicity – LDH release (AID 1610); conditions: PC12 mutant huntingtin toxicity, final LDH at 4 uM, stronger effect = lower value
[12] = GFP-Q80 aggregate reduction, neuronal-like cells, cell-based, NGF-treated PC12, GFPQ80 (AID 1614); conditions: PC12 NGF-treated GFP-polyQ80 inclusion reduction;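 note: lower means fewer inclusions and 0 means no inclusions at all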
[13] = signal quenchers or enhancers, Cy5 substrate/SSB – biochemical, NIH Clinical Collection, E. coli SSB, artefact control for HCV NS3 helicase inhibitor project (AID 743268; call rule not given here); conditions: Cy5-oligo bound E. coli SSB, fluorescence interference
[14] = test system: Hepatitis C virus NS3 helicase; experiment: blockers of NS3h binding to DNA – biochemical, fluorescence polarization, NIH Clinical Collection, primary screen (AID 743270; call rule not given here); conditions: NS3 helicase binding to Cy5-dT15 DNA, stronger effect = higher value, concentration not given here
[15] = target: Single-stranded DNA-binding protein (Escherichia coli (strain K12)) (UniProt P0AGE0); experiment: SSB-ssDNA binding inhibitors – biochemical, fluorescence polarization, NIH Clinical Collection, counter-screen for HCV NS3 helicase inhibitor project (AID 743271; in the data active = inhibition above about 28%); conditions: E. coli SSB-DNA binding, stronger effect = higher value, concentration not given here
[16] = compounds distorting NS3 helicase fluorescence signal – biochemical, NIH Clinical Collection, artefact control for HCV NS3 helicase inhibitor project (AID 743272; call rule not given here;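 note: HCV NS3 helicase with a Cy5 labelled single stranded DNA probe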); conditions: fluorescence interference counterscreen, HCV NS3 helicase assay; stronger effect = lower value

C[C@@H]1O[C@@H](O[C@H]2[C@H](O[C@H]3CC[C@@]4(C)[C@@H](CC[C@]5(C)[C@@H]4CC=C4[C@@H]6CC(C)(C)CC[C@]6(C(=O)O)CC[C@]45C)[C@]3(C)CO)OC[C@H](O)[C@@H]2O)[C@H](O)[C@H](O)[C@H]1O
inhibition [1]: 10.9% (inactive)
luciferase signal [2]: 40 AU (inactive)

C=C1C(=O)OC2CC1C(OC(C)=O)C/C(C)=C/CC/C(C)=C\CCC2(C)O (stereo not drawn)
inhibition [1]: 10.9% (inactive)
luciferase signal [2]: 16 AU (inactive)

CC(=O)OC1C[C@@]2(C)[C@H](c3ccoc3)OC(=O)[C@H]3O[C@]32[C@@]2(C)C1[C@]1(C)C(C[C@H]2OC(C)=O)C(C)(C)[C@H](OC(C)=O)C[C@@H]1OC(C)=O (stereo partly drawn)
inhibition [1]: -3.59% (inactive)
luciferase signal [2]: 24 AU (inactive)

CC(=O)/C=C\[C@@H]1[C@@]2(C)CCCC(C)(C)C2CC[C@@]1(C)O (stereo partly drawn)
inhibition [1]: 14.1% (inactive)
luciferase signal [2]: 348 AU (active)

CC(=O)OC1CC2C(C)(C)C(=O)CCC2(C)C2CCC3(C)C(c4ccoc4)OC(=O)C4OC43C12C (stereo not drawn)
inhibition [1]: 11.7% (inactive)
luciferase signal [2]: 20 AU (inactive)

COc1ccc2c(c1)OC/C(=C/c1ccc(OC)c(OC)c1)C2=O
inhibition [1]: -0.769% (inactive)
luciferase signal [2]: 36 AU (inactive)

COC(=O)CC1C(C)(C)C(OC(C)=O)[C@@H]2[C@@H](OC(C)=O)[C@]34O[C@@]2(O)[C@]1(C)C3CC[C@]1(C)C4=CC(=O)O[C@H]1c1ccoc1 (stereo partly drawn)
inhibition [1]: -1.28% (inactive)
luciferase signal [2]: 12 AU (inactive)

COc1cc(O)c2c(=O)cc(-c3ccc(OC)c(-c4c(O)cc(O)c5c(=O)cc(-c6ccc(O)cc6)oc45)c3)oc2c1
inhibition [1]: -1.48% (inactive)
luciferase signal [2]: 24 AU (inactive)

CC(C)=CCc1c2c(c(O)c3c(=O)c(O)c(-c4ccccc4)oc13)C=CC(C)(C)O2
inhibition [1]: -4.34% (inactive)
luciferase signal [2]: 64 AU (inactive)

CC(=O)NC(Cc1c[nH]c2ccccc12)C(=O)O (stereo not drawn)
inhibition [1]: -6.76% (inactive)
luciferase signal [2]: 64 AU (inactive)

COc1cc2c3cc1Oc1c(OC)c(OC)cc4c1[C@@H](Cc1ccc(O)c(c1)Oc1ccc(cc1)C[C@@H]3N(C)CC2)N(C)CC4
inhibition [1]: 14.7% (inactive)
luciferase signal [2]: 64 AU (inactive)

CC(=O)CC(=O)CCC(=O)O
inhibition [1]: 9.16% (inactive)
luciferase signal [2]: 80 AU (inactive)

CC(=O)OC[C@H]1O[C@@H](Oc2cc(OC(C)=O)c3c(=O)cc(-c4ccc(OC(C)=O)cc4)oc3c2)[C@H](OC(C)=O)[C@@H](OC(C)=O)[C@@H]1OC(C)=O
inhibition [1]: 6.51% (inactive)
luciferase signal [2]: 80 AU (inactive)

Cc1cc(=O)c2c(O)cc(O)c(C)c2o1
inhibition [1]: 9.08% (inactive)
luciferase signal [2]: 132 AU (inactive)

COC1=C(O)c2cc3oc(C(C)=O)c(O)c3c(O)c2C(=O)C1=O
inhibition [1]: 1.87% (inactive)
luciferase signal [2]: 52 AU (inactive)

COC(=O)CCCOc1ccc(Cl)cc1Cl
inhibition [1]: -8.02% (inactive)
luciferase signal [2]: 60 AU (inactive)

COC1=C[C@@H](C)[C@@H]2C[C@H]3OC(=O)C[C@H]4C(C)=C(OC)C(=O)[C@H]([C@@]2(C)C1=O)[C@@]34C
inhibition [1]: -9.87% (inactive)
luciferase signal [2]: 40 AU (inactive)

O=C(O)CN(CC(=O)O)Cc1cc2c(cc1O)Oc1cc(O)c(CN(CC(=O)O)CC(=O)O)cc1C21OC(=O)c2ccccc21
inhibition [1]: -1.59% (inactive)
luciferase signal [2]: 140 AU (inactive)

CC12CCC3c4ccc(OCc5ccccc5)cc4CCC3C1C[C@@H](O)[C@@H]2O (stereo partly drawn)
inhibition [3]: -24.8%
score [4]: -1.62
rescue above control [5]: 18.3
cytochrome c release ratio [6]: 1.14
inhibition of aggregation [7]: 88.8%
glutamate uptake change [8]: -1.58%
aggregation suppression score [9]: -0.303
inhibition [1]: -6.08% (inactive)

CC(=O)O[C@H]1CC[C@@]2(C)C(=CC(=O)[C@H]3[C@@H]4CC[C@H]([C@H](C)CCCC(C)C)[C@@]4(C)CC[C@@H]32)C1
inhibition [1]: -8.76% (inactive)
luciferase signal [2]: 76 AU (inactive)

O=C(CCCCCCCCCCCCC1CCCC1)Nc1ccc(S(=O)(=O)c2ccc(NC(=O)CCCCCCCCCCCCC3CCCC3)cc2)cc1
parasite load remaining [10]: 65.7% (inactive)
viability [10]: 90.8%
inhibition [1]: 6.93% (inactive)
luciferase signal [2]: 32 AU (inactive)

CC(C)=CCC1=C(O)c2ccccc2C(=O)C1=O
inhibition [3]: -24.2%
score [4]: 0.21
rescue above control [5]: 6.74
cytochrome c release ratio [6]: 0.7
inhibition of aggregation [7]: 77.5%
normalised LDH release [11]: 0.727
glutamate uptake change [8]: -3.48%
inclusion score [12]: 2
aggregation suppression score [9]: 0.0579
parasite load remaining [10]: 85.5% (inactive)
viability [10]: 63.9%
inhibition [1]: -1.8% (inactive)
luciferase signal [2]: 60 AU (inactive)

COC(=O)[C@H]1[C@H]2C[C@H]3c4[nH]c5cc(OC)ccc5c4CCN3C[C@H]2C[C@@H](OC(=O)c2cc(OC)c(OC)c(OC)c2)[C@@H]1OC
inhibition [3]: -6.47%
score [4]: 1.04
rescue above control [5]: -3.75
cytochrome c release ratio [6]: 1.13
inhibition of aggregation [7]: 26.7%
glutamate uptake change [8]: 8.81%
inclusion score [12]: 2.5
aggregation suppression score [9]: 0.976
inhibition [1]: 0.174% (inactive)
luciferase signal [2]: 92 AU (inactive)

CC(=O)N[C@@H](CCC(=O)O)C(=O)O
inhibition [3]: 24.8%
score [4]: 1.29
rescue above control [5]: 9.63
cytochrome c release ratio [6]: 1.22
inhibition of aggregation [7]: 74.1%
glutamate uptake change [8]: -6.23%
inclusion score [12]: 2
aggregation suppression score [9]: 1.35
parasite load remaining [10]: 196% (inactive)
viability [10]: 71.4%
inhibition [1]: 13.8% (inactive)

CC1(C)C(=O)C=C[C@@]2(C)C1C=C[C@]1(C)C2CC[C@@]2(C)[C@H](c3ccoc3)OC(=O)C3OC321 (stereo partly drawn)
inhibition [1]: -14.8% (inactive)
luciferase signal [2]: 40 AU (inactive)

CSCCC(N)C(=O)NC(CC(C)C)C(=O)NC(Cc1ccccc1)C(=O)O (stereo not drawn)
inhibition [3]: 18.9%
score [4]: 1.68
rescue above control [5]: 2.33
cytochrome c release ratio [6]: 0.77
inhibition of aggregation [7]: 67.8%
glutamate uptake change [8]: 4.95%
inclusion score [12]: 2
aggregation suppression score [9]: 1.32
inhibition [1]: 9.25% (inactive)

CCOC(=O)CCCCCCCCCCCCC1C=CCC1 (stereo not drawn)
inhibition [3]: -0.73%
score [4]: -0.7
rescue above control [5]: -1.18
cytochrome c release ratio [6]: 1.01
inhibition of aggregation [7]: 55.1%
glutamate uptake change [8]: -2.82%
inclusion score [12]: 2
aggregation suppression score [9]: 0.251
inhibition [1]: 2.03% (inactive)
luciferase signal [2]: 116 AU (inactive)

C[C@H]1[C@H](C)CC[C@]2(C(=O)O)CC[C@]3(C)C(=CC[C@@H]4[C@@]5(C)C[C@@H](O)[C@H](O)[C@@](C)(CO)[C@@H]5[C@H](O)C[C@]43C)[C@H]12
inhibition [1]: 2.44% (inactive)
luciferase signal [2]: 48 AU (inactive)

COc1c(-c2ccccc2)oc2c(ccc3occc32)c1=O
inhibition [1]: -3.15% (inactive)
luciferase signal [2]: 36 AU (inactive)

CSCCC(NC=O)C(=O)NC(Cc1ccccc1)C(=O)O (stereo not drawn) (For-Met-Phe-OH; configuration not given here)
inhibition [3]: 0.6%
score [4]: 1.4
rescue above control [5]: 4.29
cytochrome c release ratio [6]: 1.19
inhibition of aggregation [7]: 59.3%
glutamate uptake change [8]: 0%
inclusion score [12]: 2
aggregation suppression score [9]: 0.985
inhibition [1]: 6.92% (inactive)

C/C=C(/C)C(=O)O[C@@H]1c2c(ccc3ccc(=O)oc23)OC(C)(C)[C@@H]1OC(C)=O
inhibition [1]: 4.61% (inactive)
luciferase signal [2]: 56 AU (inactive)

COC(=O)C[C@H]1C2(C)CC34OC5(C)O[C@@]6([C@H](OC(C)=O)C(OC(C)=O)[C@]7(C)C(/C(=C(/O)C(C)C)C(=O)O[C@H]7c7ccoc7)[C@@]6(O5)[C@H](OC(C)=O)[C@@]3(O)C2OC(=O)C(C)C)[C@]14C (stereo partly drawn)
inhibition [1]: -3.02% (inactive)
luciferase signal [2]: 24 AU (inactive)

C[C@@H]1O[C@@H](Oc2c(-c3ccc(O)c(O)c3)oc3cc(O)cc(O)c3c2=O)[C@H](O)[C@H](O)[C@H]1O
inhibition [1]: -14.2% (inactive)
luciferase signal [2]: 52 AU (inactive)

COC(=O)C[C@H]1C2(C)CC34OC5(C)O[C@@]6([C@H](OC)C(OC(=O)C(C)C)[C@]7(C)C(/C(=C(/OC)C(C)C)C(=O)O[C@H]7c7ccoc7)[C@@]6(O5)[C@H](OC)[C@@]3(OC)C2OC(C)=O)[C@]14C (stereo partly drawn)
inhibition [1]: -3.86% (inactive)
luciferase signal [2]: 20 AU (inactive)

CC=C1[C@H]2C=C(C)C[C@]1(N)c1ccc(=O)[nH]c1C2
parasite load remaining [10]: 62.9% (inactive)
viability [10]: 72.6%
fluorescence ratio [13]: 0.99 (inactive)
inhibition [14]: -2.84% (inactive)
inhibition [15]: -1.97% (inactive)
fluorescence ratio [16]: 0.96 (inactive)
inhibition [1]: -0.222% (inactive)
luciferase signal [2]: 44 AU (inactive)

COc1ccc(-c2oc3cc(O[C@@H]4O[C@H](CO)[C@@H](O)[C@H](O)[C@H]4O)c(OC)c(O)c3c(=O)c2OC)cc1O
inhibition [1]: -33.5% (inactive)
luciferase signal [2]: 172 AU (inactive)

COc1cc(OC)c2c(=O)c(OC)c(-c3ccc(OC)c(OC)c3)oc2c1
inhibition [1]: 1.73% (inactive)
luciferase signal [2]: 68 AU (inactive)
